Test results reported in ChEMBL document CHEMBL1157539, “Thousands of chemical starting points for antimalarial lead identification” (Nature, 2010).

These molecules were tested on HepG2 (assay: GSK_TCMDC: Percent inhibition of human HepG2 cell line. Test compounds present at 10uM.).
Assay type: functional

Structure (SMILES)	Inhibition [%]
CCCCc1ccc(C(=O)Nc2ccc3nc(N4CCN(C)CC4)cc(C)c3c2)cc1	44
O=C(NCc1ccccc1)c1nn(CCCN2CCC(N3CCCC3)CC2)cc1-c1ccc(Cl)c(Cl)c1	29
FC(F)(F)c1cccc(-c2cc(NCCCn3ccnc3)nc(-c3ccncc3)n2)c1	50
CCCCCCN1CCC(CNCc2cccc([N+](=O)[O-])c2)CC1.O=C(O)C(F)(F)F	16
N=C(N)NC(=O)Nc1cc(Cl)c(Cl)c(Br)c1	16
CN(C)c1ccc(CN2CCC(CNC(=O)c3cc(-c4cccc(C(F)(F)F)c4)cs3)C2)cc1.O=C(O)C(F)(F)F (stereo not drawn)	39
COCCN(CCOC)c1ncc(-c2ccsc2)c(-c2nc(C)c(C)s2)n1	1
CCNc1cc(C(=O)N[C@@H](Cc2ccccc2)[C@H](O)CN[C@@H]2CCc3ccccc32)cc(N2CCCC2=O)c1	0
C=CCNc1cc(-c2ccccn2)nc(-c2ccccn2)n1	78
CCCCOc1c(CCNCCCCNCCc2cc(F)c3ccccc3c2OCCCC)cc(F)c2ccccc12.CS(=O)(=O)O	97
O=C(Nc1ccc(N2CCCN(Cc3cccc(F)c3)CC2)cc1)c1ccccc1.O=C(O)C(F)(F)F	25
CN1CCN(c2nsc3ccc(-c4ccc(NC(=O)Nc5cc(C(F)(F)F)ccc5F)cc4)cc23)CC1.O=C(O)C(F)(F)F	100
C[C@H](NC(=O)C1CCCC1)C(=O)Nc1ccc(-c2ccc(-c3nc4cc(C(F)(F)F)ccc4[nH]3)cc2)cc1	34
